Assay results taken from PubChem BioAssay (NCI).
The panel holds about 83,000 compounds, 20% with a hit somewhere; the sample as a whole holds those more often.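 Treatment: one concentration, 48 hours, 96-well format. Scoring: percent growth, with anything below 10 considered active.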 A number with no mark means an inactive call. Calls of active or inactive are those of the source.

How the values were obtained:
Test in all cases: NCI-60 one-dose screen, 48 h (100 = growth as untreated, 0 = no growth, -100 = all killed)
Settings in all cases: 10 µM unless noted
[1] = system: NCI-H23 lung
[2] = system: NCI-H226 lung
[3] = system: NCI-H322M lung
[4] = system: HOP-62 NSCLC
[5] = system: NCI-H460 lung
[6] = system: NCI-H522 lung
[7] = system: A549/ATCC NSCLC
[8] = system: 786-0 renal
[9] = system: COLO 205 colon

Structure (SMILES) | growth [1] | growth [2] | growth [3] | growth [4] | growth [5] | growth [6] | growth [7] | growth [8] | growth [9]
CCCCSc1nc(Nc2ccc(C(C)=O)cc2)c(C#N)c(-c2ccc(OC)cc2)n1 | 60.8% | 31.3% | 75.4% | 73.9% | 27.6% | 87.8% | 45.5% | -12.4% (active) | 82.3%
O=C(/C=C/Nc1ccc2oc(=O)ccc2c1)c1cc2cc(Br)ccc2oc1=O | 98.8% | 101% | 104% | 95.4% | 114% | 101% | 101% | 103% | 131%
CCCCSc1nc(Nc2ccc(S(N)(=O)=O)cc2)c(C#N)c(-c2ccc(Cl)cc2)n1 | 26.1% | 12.8% | 73.8% | 10.6% | 7.9% (active) | 63.8% | 1.68% (active) | 23% | 55.2%
COc1ccc(-c2nc3cc(C)ccc3n2CC(=O)N=Nc2c(O)[nH]c3ccccc23)cc1 | -10.8% (active) | -35.5% (active) | 33.1% | 10.4% | -17.7% (active) | 42.1% | -34% (active) | 60.8% | 7.85% (active)
Cn1cc(-c2cc(N)n3nc(-c4c[nH]c5ccccc45)cc3n2)c2cc(Br)cnc21 | -63.8% (active) | -33.1% (active) | -50.8% (active) | -51.2% (active) | -65.1% (active) | -75.4% (active) | -33% (active) | -77% (active) | -89.3% (active)
COc1ccc(/C=C2\C(=N)N=C(SCc3nc4ccccc4[nH]3)NC2=O)cc1 | 100% | 98.1% | 110% | 105% | 105% | 103% | 112% | 114% | 122%
COc1ccc(-c2nc(SC(C)C)nc(NCCc3c[nH]c4ccccc34)c2C#N)cc1 | 45.6% | 40.8% | 87.7% | 51.5% | 24.1% | 35.8% | 47.1% | 30.3% | 45.7%
COc1c(F)ccc(C(=O)Nc2ccc3nc(NC(=O)C4CCCN(S(=O)(=O)c5ccc(C(F)(F)F)cc5)C4)sc3c2)c1F (centres undefined) | 94.4% | 81.3% | 91.9% | 94.6% | 78% | 76% | 75.3% | 62.9% | 84.2%
CCOC(=O)c1ccc(Nc2nc(NN)nc(-c3ccc(OC)cc3)c2C#N)cc1 | 115% | 112% | 123% | 109% | 109% | 103% | 105% | 99.3% | 116%
OCC1(CCCc2ccccc2)CCCN(c2nccc3ccccc23)C1 (centres undefined) | 14.9% | 37.7% | 82.5% | 72.6% | 34% |  | 39.7% | 45.4% | 10.4%
COc1cccc(/C=C/c2nc3ccccc3c(=O)n2CC(=O)Nc2ccc(Cl)cc2)c1 | 82.7% | 54.9% | 75% | 71.4% | 47.4% |  | 28.5% | 9.62% (active) | 86.4%
CN(C)c1nc(NCCNS(=O)(=O)c2ccc(C3=Nc4c(N)nc(N)nc4NC(c4ccc(F)cc4)C3)cc2)nc(Nc2ccc(F)cc2)n1 (centres undefined) | 64.5% | 53% | 63.3% | 72.4% | 21.7% | 42.1% | 66.3% | 30.2% | 37.9%
Cc1cccc(NC(=O)[C@]23CCC(C)(C)CC2C2=CCC4[C@@]5(C)C[C@@H](O)[C@H](O)[C@@](C)(CO)C5CC[C@@]4(C)[C@]2(C)CC3)c1 (some centres undefined) | -27.7% (active) | -17.8% (active) | 51.6% | 50.9% | -18.3% (active) | 10.8% | 21.1% | 22.7% | -31.7% (active)
CC(C)C(C(=O)O)n1c(O)c(/C=C2/C=c3cc4c(cc3=NC2=O)OCO4)sc1=S (centres undefined) | 98.4% | 101% | 103% | 115% | 114% | 99.4% | 110% | 105% | 115%
